The panel holds about 83,000 compounds, 20% with a hit somewhere; the sample as a whole holds those more often.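 Compound tested at a single concentration for 48 hours in 96-well plates; a percent growth value below 10 was scored as active.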 A number with no mark means an inactive call. Activity calls are given as the source filed them.

What all share (assay): NCI-60 one-dose screen, 48 h (100 = growth as untreated, 0 = no growth, -100 = all killed)
One experiment deals with NCI-H23 lung. Conditions: 10 µM unless noted.
The test system of the next experiment is NCI-H226 lung. Conditions: 10 µM unless noted.
The test system of a further experiment is NCI-H322M lung. Conditions: 10 µM unless noted.
The subject of another experiment is HOP-62 NSCLC. Conditions: 10 µM unless noted.
Another experiment relates to A549/ATCC NSCLC. Conditions: 10 µM unless noted.
A further experiment deals with 786-0 renal. Conditions: 10 µM unless noted.
The test system of a further experiment is COLO 205 colon. Conditions: 10 µM unless noted.
Another experiment concerns DU-145 prostate. Conditions: 10 µM unless noted.
A further experiment concerns K-562 leukemia. Conditions: 10 µM unless noted.
A further experiment deals with MALME-3M melanoma. Conditions: 10 µM unless noted.
Another experiment relates to MDA-MB-231 breast. Conditions: 10 µM unless noted.
Another experiment concerns RXF 393 renal. Conditions: 10 µM unless noted.
A further experiment deals with SF-268 CNS. Conditions: 10 µM unless noted.
A further experiment concerns SF-295 CNS. Conditions: 10 µM unless noted.
The next experiment concerns SF-539 CNS. Conditions: 10 µM unless noted.
The test system of another experiment is UACC-257 melanoma. Conditions: 10 µM unless noted.
For another experiment, the system named is M14 melanoma. Conditions: 10 µM unless noted.
In the next experiment the test system is HOP-92 NSCLC. Conditions: 10 µM.
The subject of the next experiment is NCI-H460 lung. Conditions: 10 µM unless noted.
The test system of a further experiment is NCI-H522 lung. Conditions: 10 µM.

Turning to `COc1ccc(C2CC(=O)c3c(O)cc(OC4OC(COC5OC(C)C(O)C(O)C5O)C(O)C(O)C4O)cc3O2)cc1O` (centres undefined), the growth in the experiment with NCI-H23 lung was 105%; in the experiment with NCI-H226 lung, 105%; in the experiment on NCI-H322M lung, 81.7%; in the experiment on HOP-62 NSCLC it was 10.3%; in the experiment on A549/ATCC NSCLC it was 98.3%; in the experiment on 786-0 renal, 100%. Further, the growth was 112% with COLO 205 colon; 136% with DU-145 prostate; 167% in the experiment with K-562 leukemia; 96.1% in the experiment with MALME-3M melanoma; 111% in the experiment on MDA-MB-231 breast; 111% in the experiment on RXF 393 renal. In addition, the growth in the experiment on SF-268 CNS was 112%; with SF-295 CNS, 87.8%; in the experiment on SF-539 CNS, 98.7%; with UACC-257 melanoma, 95.5%; in the experiment on M14 melanoma, 98.7%.
`Cc1c([C@H](C(Cl)Cl)[C@H](O)[C@H]2C[C@H](C)C(=O)O2)ccc2c1C(=O)[C@H]1[C@H]2C[C@@H](Br)[C@@]23O[C@@H](CO[C@H]2O)CC13C` (some centres undefined): the growth in the experiment on NCI-H23 lung is 20.3%; in the experiment on NCI-H226 lung, 42.9%; with NCI-H322M lung it was 33.1%; in the experiment on HOP-62 NSCLC, 49.8%; in the experiment on HOP-92 NSCLC it was 69.2%; in the experiment with A549/ATCC NSCLC, -1.06% (active). Further, the growth in the experiment on 786-0 renal was 40.1%; with DU-145 prostate, -34.9% (active); in the experiment on K-562 leukemia it was 7.69% (active); in the experiment on MALME-3M melanoma, 77.9%; with MDA-MB-231 breast, 4.9% (active); in the experiment with RXF 393 renal, 15.5%. Besides, the results for the growth with SF-268 CNS, in the experiment with UACC-257 melanoma and in the experiment with M14 melanoma were 33%, 61.9% and 33.2%, respectively.
Regarding `CCOC(=O)CCCCCCCCC(=O)OCC`, the growth in the experiment with NCI-H23 lung is 96.3%; in the experiment on NCI-H226 lung, 103%; in the experiment on NCI-H322M lung it was 97.6%; in the experiment with NCI-H460 lung, 108%; with HOP-92 NSCLC, 98.6%; in the experiment on NCI-H522 lung, 105%. The growth with A549/ATCC NSCLC was 107%; in the experiment on 786-0 renal, 106%; in the experiment on COLO 205 colon, 108%; with DU-145 prostate it was 108%; in the experiment on K-562 leukemia, 101%; in the experiment on MALME-3M melanoma it was 94.4%. In addition, the growth with MDA-MB-231 breast was 111%; in the experiment with RXF 393 renal, 112%; in the experiment with SF-268 CNS, 97.3%; in the experiment on SF-295 CNS, 103%; in the experiment with SF-539 CNS, 112%; in the experiment with UACC-257 melanoma it was 101%. The growth with M14 melanoma was 114%.
For the compound `CCc1c(C)c2ccc(OCC(=O)N=Nc3c(O)[nH]c4ccccc34)c(C)c2oc1=O`, the growth was 5.58% (active) with NCI-H23 lung; 12.4% in the experiment on NCI-H226 lung; -14.2% (active) with NCI-H322M lung; -46.7% (active) with NCI-H460 lung; 29.7% with HOP-92 NSCLC; -9.85% (active) in the experiment on NCI-H522 lung. For the same compound, the growth was 30.2% in the experiment on A549/ATCC NSCLC; -22.9% (active) with 786-0 renal; 31.4% in the experiment with COLO 205 colon; 7.92% (active) in the experiment on DU-145 prostate; 4.73% (active) with K-562 leukemia; 42.5% in the experiment on MALME-3M melanoma. For the same compound, the growth was 0.841% (active) with MDA-MB-231 breast; 35.7% in the experiment on RXF 393 renal; 18.4% with SF-268 CNS; -9.71% (active) with SF-295 CNS; 85% in the experiment on SF-539 CNS; 28.2% with UACC-257 melanoma. Moreover, the growth in the experiment on M14 melanoma is 3.57% (active).
As for `CC(=O)Nc1nc(C)c(C(=O)NN)s1`, the growth is 103% with NCI-H23 lung; 92.1% with NCI-H226 lung; 96% in the experiment with NCI-H322M lung; 115% in the experiment on NCI-H460 lung; 3.84% (active) in the experiment with HOP-92 NSCLC; 97.5% in the experiment on NCI-H522 lung. Moreover, the growth in the experiment with A549/ATCC NSCLC was 101%; in the experiment on 786-0 renal it was 93%; with COLO 205 colon, 108%; with DU-145 prostate, 105%; in the experiment on K-562 leukemia, 67.3%; with MALME-3M melanoma, 120%. In addition, the growth was 99% in the experiment with MDA-MB-231 breast; 104% with RXF 393 renal; 95.2% with SF-268 CNS; 133% in the experiment with SF-295 CNS; 91.3% in the experiment with SF-539 CNS; 108% in the experiment with UACC-257 melanoma. Moreover, the growth with M14 melanoma was 113%.
As to `COc1cc(NC(C)CCCN)c2nc(C)ccc2c1OC` (centres undefined), the growth with NCI-H23 lung is 90.9%; in the experiment on NCI-H226 lung it was 102%; with NCI-H322M lung it was 96.9%; with NCI-H460 lung, 109%; with HOP-92 NSCLC, 55.5%; in the experiment on NCI-H522 lung, 101%. For the same compound, the growth is 147% with A549/ATCC NSCLC; 98.3% in the experiment with 786-0 renal; 60.5% with COLO 205 colon; 87.2% in the experiment with DU-145 prostate; 78.9% in the experiment on K-562 leukemia; 69.9% in the experiment with MALME-3M melanoma. In addition, the growth with MDA-MB-231 breast was 75.6%; in the experiment with RXF 393 renal it was 186%; with SF-268 CNS it was 109%; in the experiment on SF-295 CNS, 118%; in the experiment with SF-539 CNS, 93.6%; in the experiment with UACC-257 melanoma it was 124%.
Take `FC(F)(F)c1cccc(-c2[nH]ncc2-c2nnnn2-c2ccccc2)c1`: the growth in the experiment on NCI-H23 lung was 73.9%; in the experiment on NCI-H226 lung it was 76.2%; in the experiment with NCI-H322M lung it was 57.7%; with NCI-H460 lung it was 21.8%; with HOP-92 NSCLC it was 34.2%; with NCI-H522 lung, 23%. For the same compound, the growth is 41.8% in the experiment with A549/ATCC NSCLC; 58.2% with 786-0 renal; 36% in the experiment on COLO 205 colon; 76.1% with DU-145 prostate; 11.8% in the experiment on K-562 leukemia; 61.6% with MALME-3M melanoma. The growth with MDA-MB-231 breast is 41%; in the experiment on RXF 393 renal, -20.4% (active); in the experiment with SF-268 CNS, 66.4%; in the experiment on SF-295 CNS, 56.7%; in the experiment on SF-539 CNS, 63.9%; with UACC-257 melanoma, 48.4%.
As for `O=C1/C(=N\c2cc(=O)[nH]n2S(=O)(=O)c2ccccc2)Nc2ccccc21`, the growth with NCI-H23 lung is 107%; in the experiment on NCI-H226 lung, 92.4%; with NCI-H322M lung it was 105%; with NCI-H460 lung, 105%; with HOP-92 NSCLC it was 89.6%; in the experiment with NCI-H522 lung it was 96.7%. Moreover, the growth is 111% in the experiment with A549/ATCC NSCLC; 106% in the experiment with 786-0 renal; 114% with COLO 205 colon; 108% in the experiment with DU-145 prostate; 98.7% with K-562 leukemia; 95.1% in the experiment on MALME-3M melanoma. For the same compound, the growth was 96.5% in the experiment on MDA-MB-231 breast; 101% in the experiment with RXF 393 renal; 97.6% with SF-268 CNS; 101% with SF-295 CNS; 94.8% with SF-539 CNS; 123% in the experiment with UACC-257 melanoma. Besides, the growth in the experiment on M14 melanoma is 91.1%.

The record behind these values is PubChem BioAssay (NCI).
